# Inconclusive results are not listed. A number with no mark means an inactive call. Active and inactive are the calls of the source. The call rests on the fitted dose curve; in most records, active means well fitted curve in the direction sought with a large enough effect; inconclusive means small, poorly fitted or top-dose-only effect, or another doubt; inactive means no such curve, though single readings can be large; an effect the other way counts as inactive or inconclusive.
# Key:
# [1] = qHTS of pediatric cancer cell lines to identify multiple opportunities for drug repurposing: Confirmatory screen for U-2 OS cells (AID 1347122); conditions: U-2 OS osteosarcoma cell viability; series mostly up to 45.9 µM; further: nearly all actives have a fitted effect of over 65% in size; further: potency means the concentration at half of the fitted maximal effect
# Summary of the method: (§1)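 Cells (500-1,000/well) rested 5 h, then received compounds for 48 h; metabolically active cells were measured by CellTiter-Glo luminescence. Final concentrations spanned up to 46 µM (MIPE, 11-point) or 0.59 nM-46 µM (NPC, 8-point) in primary screens, 11-point in follow-ups.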
# [2] = qHTS of pediatric cancer cell lines to identify multiple opportunities for drug repurposing: Confirmatory screen for Rh41 cells (AID 1347123); conditions: Rh41 rhabdomyosarcoma cells, viability/cytotoxicity qHTS; series mostly up to 45.9 µM;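 further: 48 h compound exposure; nearly all actives have a fitted effect of over 60% in size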; further: potency means the concentration at half of the fitted maximal effect
# Summary of the method: as §1
# [3] = qHTS of pediatric cancer cell lines to identify multiple opportunities for drug repurposing: Confirmatory screen for RD cells (AID 1347124); conditions: RD rhabdomyosarcoma cell viability; series mostly up to 45.9 µM;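 further: cells exposed to compound for 48 h before viability readout; nearly all actives have a fitted effect of over 65% in size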; further: potency means the concentration at half of the fitted maximal effect
# Summary of the method: as §1
# [4] = qHTS of pediatric cancer cell lines to identify multiple opportunities for drug repurposing: Confirmatory screen for Rh18 cells (AID 1347125); conditions: Rh18 rhabdomyosarcoma cells, viability; series mostly up to 45.9 µM; further: nearly all actives have a fitted effect of over 55% in size; further: potency means the concentration at half of the fitted maximal effect
# Summary of the method: as §1
# [5] = qHTS of pediatric cancer cell lines to identify multiple opportunities for drug repurposing: Confirmatory screen for Rh30 cells (AID 1347126); conditions: Rh30 rhabdomyosarcoma cell viability; series mostly up to 45.9 µM; further: nearly all actives have a fitted effect of over 55% in size; further: potency means the concentration at half of the fitted maximal effect
# Summary of the method: as §1
# [6] = qHTS of pediatric cancer cell lines to identify multiple opportunities for drug repurposing: Confirmatory screen for Saos-2 cells (AID 1347127); conditions: Saos-2 osteosarcoma cell viability; series mostly up to 45.9 µM; further: nearly all actives have a fitted effect of over 60% in size; further: potency means the concentration at half of the fitted maximal effect
# Summary of the method: as §1
# [7] = qHTS of pediatric cancer cell lines to identify multiple opportunities for drug repurposing: Confirmatory screen for SK-N-SH cells (AID 1347129); conditions: SK-N-SH neuroblastoma cell viability; series mostly up to 46.1 µM;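 further: cells exposed to compound for 48 h before viability read; nearly all actives have a fitted effect of over 60% in size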; further: potency means the concentration at half of the fitted maximal effect
# Summary of the method: as §1
# [8] = tested on: Zika virus NS2B-NS3 protease; assay: Primary screen GU AMC qHTS for Zika virus inhibitors (AID 1347154); conditions: Zika NS2B-NS3 unlinked protease, AMC fluorogenic substrate; series mostly up to 54.1 µM;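 further: 0% = no-inhibitor control and -100% = no-enzyme control; nearly all actives have a fitted effect of over 70% in size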
# Summary of the method: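 Fluorogenic AMC-substrate cleavage by noncovalent NS2B-NS3 protease complex (25 nM, pH 8.0 Tris buffer with Tween 20) followed for 15 minutes at room temperature (~20% conversion). Percent inhibition from ex340/em450 signal change, fitted by 4-parameter Hill equation.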
# [9] = qHTS of pediatric cancer cell lines to identify multiple opportunities for drug repurposing: Confirmatory screen for OHS-50 cells (AID 1347128); conditions: OHS-50 osteosarcoma cells viability; series mostly up to 45.9 µM;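 further: compound exposure lasted 48 h at 37 degrees C; nearly all actives have a fitted effect of over 55% in size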; further: potency means the concentration at half of the fitted maximal effect
# Summary of the method: as §1
# [10] = tested on: Zika virus NS2B-NS3 protease (unlinked complex); assay: Primary screen GU Rhodamine qHTS for Zika virus inhibitors: Unlinked NS2B-NS3 protease assay (AID 1347159); conditions: Recombinant ZIKV NS2B-NS3 protease, Rhodamine110 substrate fluorescence; series mostly up to 107 µM; further: nearly all actives have a fitted effect of over 60% in size; further: potency means the concentration at half of the fitted maximal effect; on activity change, negative = inhibition: on the % scale 0 is the no-effect control and ±100 the full control effect
# Summary of the method: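 Percent inhibition came from the 15-min rise in Rhodamine110 fluorescence (1.5 microM substrate, ~15% conversion), normalized to no-inhibitor and no-enzyme wells and Hill-fitted. Unlinked protease, 25 nM, pH 8.0 Tris buffer; compounds up to 114 microM, 15-min preincubation.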
# [11] = tested on: Zika virus NS2B-NS3 protease (linked construct); assay: Primary screen NINDS Rhodamine qHTS for Zika virus inhibitors (AID 1347160); conditions: purified NS2B-NS3 protease, Rhodamine110 substrate fluorescence; series mostly up to 57.1 µM; further: nearly all actives have a fitted effect of over 55% in size; on activity change, negative = inhibition: on the % scale 0 is the no-effect control and ±100 the full control effect
# Summary of the method: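 Rhodamine110-peptide cleavage (1.5 µM substrate) by 25 nM linked NS2B-NS3 enzyme at pH 8.0 (Tris, Tween 20), after 15 min RT preincubation with compounds; 15-min fluorescence change normalized to controls and Hill-fitted.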
Compound,Potency [1],Potency [2],Potency [3],Potency [4],Potency [5],Potency [6],Potency [7],Potency [8],Potency [9],Potency [10],Potency [11],"activity change, negative = inhibition [8]"
CN(C)c1ccc(C(=O)NCCCCCCC(=O)NO)cc1,1.47 µM (active),1.17 µM (active),2.33 µM (active),1.47 µM (active),3.29 µM (active),2.93 µM (active),2.35 µM (active),inactive,–,–,–,–
COc1ccc(C=Cc2cc(OC)c(OC)c(OC)c2)cc1NC(=O)[C@H](N)CO,0.117 µM (active),0.104 µM (active),0.131 µM (active),inactive,0.928 µM (active),0.0737 µM (active),–,inactive,–,–,–,–
C[C@H](NCc1ccc2c(c1)nc(NC(=O)c1ccc(-c3cn[nH]c3)s1)n2CCc1ccccc1)C(C)(C)C,1.17 µM (active),0.928 µM (active),1.17 µM (active),3.29 µM (active),4.14 µM (active),1.47 µM (active),0.833 µM (active),inactive,1.47 µM (active),–,–,–
CC1(C)O[C@@H]2C[C@H]3[C@@H]4CCC5=CC(=O)C=C[C@]5(C)[C@@H]4[C@@H](O)C[C@]3(C)[C@]2(C(=O)CO)O1,inactive,inactive,inactive,inactive,inactive,inactive,inactive,inactive,inactive,–,–,–
C[C@@H](Oc1ccc2[nH]nc(C=Cc3cnn(CCO)c3)c2c1)c1c(Cl)cncc1Cl,2.08 µM (active),0.104 µM (active),5.22 µM (active),3.69 µM (active),4.14 µM (active),2.61 µM (active),inactive,inactive,4.14 µM (active),–,–,–
C[C@@]12C(=O)OC(=O)[C@@]1(C)C1CCC2O1,1.85 µM (active),1.85 µM (active),4.14 µM (active),2.93 µM (active),3.29 µM (active),2.61 µM (active),5.9 µM (active),inactive,4.65 µM (active),–,–,–
CNC(=O)Nc1ccc(-c2nc(N3CC4CCC(C3)O4)c3cnn(C4CCC5(CC4)OCCO5)c3n2)cc1,0.522 µM (active),0.131 µM (active),0.522 µM (active),0.233 µM (active),0.329 µM (active),1.31 µM (active),1.32 µM (active),inactive,3.29 µM (active),–,–,–
Cc1ncc(-c2ccnc(Nc3ccc(S(C)(=O)=O)cc3)n2)n1C(C)C,3.29 µM (active),2.93 µM (active),5.22 µM (active),–,–,3.69 µM (active),4.18 µM (active),–,3.29 µM (active),inactive,inactive,–
C=CCNC1=C2C[C@@H](C)C[C@H](OC)[C@@H](O)[C@@H](C)C=C(C)[C@H](OC(N)=O)[C@@H](OC)C=CC=C(C)C(=O)NC(=CC1=O)C2=O,0.414 µM (active),0.737 µM (active),0.131 µM (active),0.585 µM (active),4.14 µM (active),–,1.87 µM (active),inactive,11.7 µM (active),–,–,–
O=C(C=CC=Cc1ccc2c(c1)OCO2)N1CCCCC1,inactive,inactive,inactive,inactive,–,inactive,inactive,–,inactive,–,–,–
CC[C@@]1([C@@H]2O[C@@H]([C@H]3O[C@@](O)(CO)[C@H](C)C[C@H]3C)C[C@H]2C)CC[C@H]([C@]2(C)CC[C@]3(C[C@H](O)[C@@H](C)[C@@H]([C@@H](C)[C@@H](OC)[C@H](C)C(=O)O)O3)O2)O1,2.57 µM (active),0.91 µM (active),2.29 µM (active),–,–,0.723 µM (active),0.645 µM (active),inactive,0.456 µM (active),–,–,–
COC(=O)C1C2CC3c4[nH]c5cc(OC)ccc5c4CCN3CC2CC(OC(=O)c2cc(OC)c(OC)c(OC)c2)C1OC (centres undefined),20.8 µM (active),11.7 µM (active),–,16.5 µM (active),–,5.85 µM (active),–,inactive,–,–,–,–
C=CC(=O)Nc1cccc(Nc2nc(NC3CCC(N(C)C)CC3)nc3c2ncn3C(C)C)c1 (centres undefined),5.22 µM (active),0.414 µM (active),0.737 µM (active),0.657 µM (active),–,1.65 µM (active),2.96 µM (active),inactive,2.08 µM (active),–,–,–
C[C@H]1[C@@H](OC(=O)CCC(=O)O)O[C@@H]2O[C@@]3(C)CC[C@@H]4[C@H](C)CC[C@@H]1[C@@]24OO3,13.1 µM (active),5.85 µM (active),1.04 µM (active),–,–,1.31 µM (active),–,inactive,3.29 µM (active),inactive,inactive,–
CS[C@H]1SC[C@@H]2C(=O)N(C)[C@H](C(C)C)C(=O)OC[C@H](NC(=O)c3cnc4ccccc4n3)C(=O)N[C@H](C)C(=O)N(C)[C@@H]1C(=O)N(C)[C@H](C(C)C)C(=O)OC[C@H](NC(=O)c1cnc3ccccc3n1)C(=O)N[C@H](C)C(=O)N2C,0.0208 µM (active),0.0059 µM (active),–,inactive,–,inactive,0.0132 µM (active),–,0.0147 µM (active),–,–,–
CCC(C=C[C@@H]1OC(=O)C=C[C@H]1C)=C[C@H](C)CC=CC(C)=C[C@@H](C)C(=O)[C@@H](C)[C@H](O)[C@@H](C)CC(C)=CC(=O)O,0.0091 µM (active),0.0128 µM (active),0.0128 µM (active),0.0091 µM (active),–,–,–,–,0.0161 µM (active),–,–,23.8% [at 2.16 µM]
COc1ccc(Nc2cc(-c3cnc(N)nc3)nc(N3CCOCC3)n2)cn1,9.27 µM (active),4.14 µM (active),2.61 µM (active),11.7 µM (active),–,3.29 µM (active),5.9 µM (active),inactive,6.57 µM (active),–,–,–

Compound,Potency [1],Potency [2],Potency [3],Potency [4],Potency [5],Potency [6],Potency [7],Potency [8],Potency [9],Potency [10],Potency [11],"activity change, negative = inhibition [8]"
COc1cccc2c1C(=O)c1c(O)c3c(c(O)c1C2=O)C[C@@](O)(C(C)=O)C[C@H]3O[C@H]1C[C@H](N)[C@H](O)[C@H](C)O1,7.37 µM (active),0.585 µM (active),2.61 µM (active),2.61 µM (active),inactive,–,0.662 µM (active),inactive,2.08 µM (active),–,–,–
CCC(C(=O)O)C1CCC(C)C(C(C)C(O)C(C)C(=O)C(CC)C2OC3(C=CC(O)[C@@]4(CC[C@](C)(C5CC[C@@](O)(CC)C(C)O5)O4)O3)C(C)CC2C)O1 (some centres undefined),7.37 µM (active),1.47 µM (active),–,–,18.5 µM (active),–,5.9 µM (active),–,0.369 µM (active),–,–,–
NC(=O)Nc1cc(-c2ccc(CN3CCOCC3)cc2)sc1C(N)=O,11.7 µM (active),13.1 µM (active),–,–,–,13.1 µM (active),14.8 µM (active),–,–,–,–,–
C[N+](C)([O-])CCNc1ccc(NCC[N+](C)(C)[O-])c2c1C(=O)c1c(O)ccc(O)c1C2=O,inactive,18.5 µM (active),–,inactive,inactive,–,inactive,inactive,–,–,–,–
O=C(C=Cc1ccc(CN(CCO)CCc2c[nH]c3ccccc23)cc1)NO,0.165 µM (active),0.0585 µM (active),–,0.233 µM (active),0.414 µM (active),–,0.118 µM (active),inactive,–,–,–,–
CC[C@]12C=CCN3CC[C@@]4(c5cc([C@@]6(C(=O)OC)C[C@H]7C[C@@H](C(C)(F)F)CN(Cc8c6[nH]c6ccccc86)C7)c(OC)cc5N(C)[C@H]4[C@@](O)(C(=O)OC)[C@H]1OC(C)=O)[C@@H]32,inactive,3.69 µM (active),inactive,inactive,–,inactive,inactive,inactive,inactive,–,–,–
COc1cc(OC)c(C=CS(=O)(=O)Cc2ccc(OC)c(NCC(=O)O)c2)c(OC)c1,0.293 µM (active),0.293 µM (active),–,inactive,inactive,0.329 µM (active),–,inactive,–,–,–,–
COc1cc2ncnc(Nc3cccc(Br)c3)c2cc1OC,inactive,11.7 µM (active),–,–,9.27 µM (active),inactive,20.9 µM (active),inactive,10.4 µM (active),–,–,–
CCN(CC)Cc1ccc2cc(COC(=O)Nc3ccc(C(=O)NO)cc3)ccc2c1,inactive,inactive,–,–,inactive,inactive,inactive,–,–,inactive,inactive,–
Cc1cnc(Nc2ccc(CN3CCOCC3)cc2)nc1Nc1cccc(S(=O)(=O)NC(C)(C)C)c1,4.65 µM (active),5.22 µM (active),–,9.27 µM (active),inactive,9.27 µM (active),5.26 µM (active),inactive,5.22 µM (active),inactive,inactive,–
O=C1NC(=O)C(=Cc2ccc3nccc(-c4ccncc4)c3c2)S1,2.61 µM (active),2.61 µM (active),7.37 µM (active),–,6.57 µM (active),2.93 µM (active),4.18 µM (active),–,7.37 µM (active),–,–,–
COc1cc([C@@H]2c3cc4c(cc3[C@@H](O[C@@H]3O[C@@H]5CO[C@@H](c6cccs6)O[C@@H]5[C@H](O)[C@@H]3O)[C@H]3COC(=O)[C@H]23)OCO4)cc(OC)c1O,2.33 µM (active),0.585 µM (active),–,1.31 µM (active),1.31 µM (active),inactive,3.32 µM (active),inactive,–,–,–,–
CCc1cc(C(C)=NOCc2ccc(C3CCCCC3)c(C(F)(F)F)c2)ccc1CN1CC(C(=O)O)C1,inactive,–,inactive,inactive,inactive,14.7 µM (active),–,–,23.3 µM (active),–,–,–
O=C1NCCc2[nH]c(-c3ccncc3)cc21,2.93 µM (active),2.33 µM (active),–,–,–,3.69 µM (active),2.09 µM (active),inactive,2.93 µM (active),–,–,–
CC(=O)SCC(Cc1ccccc1)C(=O)NCC(=O)OCc1ccccc1 (centres undefined),inactive,–,inactive,inactive,inactive,inactive,inactive,inactive,inactive,–,–,–
O=C(O)c1ccc(Nc2ncc3c(n2)-c2ccc(Cl)cc2C(c2c(F)cccc2F)=NC3)cc1,4.14 µM (active),2.33 µM (active),–,–,inactive,–,–,–,inactive,8.91 µM (active),–,–
Cn1cc(-c2cnn3c(N)c(Br)c([C@H]4CCCNC4)nc23)cn1,2.93 µM (active),23.3 µM (active),inactive,inactive,3.69 µM (active),–,18.7 µM (active),inactive,–,–,–,–

# Source: PubChem BioAssay (NCATS)
